Reference: PubChem BioAssay (NCATS)
Records with an inconclusive call do not appear. A number with no mark means an inactive call. Active and inactive are the calls of the source. Calls follow the shape of the dose curve; as a rule, active = well fitted inhibition curve with a large enough effect; inconclusive = small, poorly fitted or top-dose-only effect; inactive = flat fitted curve, though single readings scatter.

These molecules were tested against Calcium and integrin-binding protein 1 (Homo sapiens) (UniProt Q99828) (assay: Primary qHTS for Identification of Calcium Integrin Binding Protein 1 (CIB1) Competitor (AID 1508620;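 also: GST tagged CIB1 binding a fluorescein labelled alphaIIb integrin peptide tracer; top concentration of the series differs between compounds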)). Conditions: CIB1-GST / FITC-alphaIIb peptide fluorescence polarization; series mostly up to 114 µM; activity change, negative = inhibition: at the top concentration.
Procedure, shortened: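 CIB1-GST (1 uM final) and compound incubated 15 min at room temperature before adding FITC-alphaIIb peptide tracer (100 nM final). Competition for binding read by fluorescence polarization (ex 480, em 540) after another 15 min at room temperature.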
% is scaled to controls: 0 for no effect and ±100 for the full control effect.

Chain of Calcium and integrin-binding protein 1 (Homo sapiens) (Q99828 whole entry, looked up): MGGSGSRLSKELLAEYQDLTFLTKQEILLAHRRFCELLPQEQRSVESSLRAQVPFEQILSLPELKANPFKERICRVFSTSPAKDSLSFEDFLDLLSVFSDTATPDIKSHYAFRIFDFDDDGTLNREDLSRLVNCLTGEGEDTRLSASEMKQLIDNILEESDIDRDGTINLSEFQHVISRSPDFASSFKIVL

| SMILES | activity change, negative = inhibition | Potency |
| --- | --- | --- |
| Cc1ccc(N[S+](=O)([O-])c2cc3c(cc2Cl)CCC(=O)N3)cc1Br | -5.02% | – |
| COc1cccc(CNc2ccc(S(=O)(=O)Nc3ncccn3)cc2)c1O | 1.42% | – |
| Fc1ccc(Nc2nc(-c3ccncc3)nc3ccccc23)cc1F | -3.73% | – |
| Cn1ccc2cc(-c3ccc4ncnc(NCc5cccc(F)c5)c4c3)ccc21 | -0.275% | – |
| O=C1CCCC2=C1C(c1[nH]ncc1Cl)NC(=NCCc1ccccc1)N2 (stereo not given) | 2.97% | – |
| COc1cc(O)c(C(CC(=O)N2CCC[C@H](C)C2)c2ccc3c(c2)OCO3)c(OC)c1 (stereo not given in full) | -5.13% [at 228 µM] | – |
| Nc1ccccc1OC1=NS(=O)(=O)c2ccccc21 | -4.94% | – |
| COc1ccc(OC)c(C2=Nn3c(nnc3-c3ccc(OC)c(OC)c3)SC2)c1 | 3.65% | – |
| CC(C)(C)C(=O)N1CCN(c2cccc(Nc3nn4c(=O)c5ccccc5nc4s3)c2)CC1 | -10.6% | – |
| Cc1noc(C)c1-c1ccc2ncnc(NCc3ccc(C(F)(F)F)cc3)c2c1 | 1.92% | – |
| N#Cc1c(-c2cccc(C(F)(F)F)c2)no[n+]1[O-] | -0.333% | – |
| O=c1c2ccccc2nc2sc(Nc3cccc(Cl)c3)nn12 | 5.23% | – |
| COc1ccc(C2NC(=O)c3ccccc3N2)cc1COc1ccc(NC(C)=O)cc1 (stereo not given) | 2.32% | – |
| O=c1c2ccccc2nc2sc(Nc3ccc(F)cc3)nn12 | 11.4% | – |
| Cc1ccnc(NC(=S)N2CCN(c3ccc(C(F)(F)F)cc3)CC2)c1 | -13% | – |
| Cc1cc2c(s1)c1cnn(Cc3ccc(C(=O)O)cc3)c(=O)c1n2C | -13.3% | – |
| CC1(C)CC2CC(C)(CN2S(=O)(=O)c2ccc(C(=O)Nc3cccc(S(=O)(=O)N4CCOCC4)c3)cc2)C1 (stereo not given) | 8.98% | – |
| N#Cc1ccc(-c2csc(N3CCC(C(N)=O)CC3)n2)cc1 | 2.82% | – |
| COc1cccc(C2c3c(ncn(-c4cccc(C)c4)c3=N)Oc3ccc4ccccc4c32)c1 (stereo not given) | 8.38% | – |
| COc1ccc(/C=C(\C)C2Nc3cccc4cccc(c34)N2)cc1 | -19% | – |

| SMILES | activity change, negative = inhibition | Potency |
| --- | --- | --- |
| O=C(O)c1ccccc1-c1noc(-c2ccccc2F)n1 | 2.71% | – |
| Cc1ccnc(NC(=S)NC2CN(c3cccc(C(F)(F)F)c3)C2)c1 | -9.61% | – |
| COc1cccc(-n2cnc3cc(C(=O)N4CCCCC4)ccc32)c1 | 6.63% | – |
| Cc1ccc(OCCn2c(CCNC(=O)C3CCC3)nc3ccccc32)cc1 | -4.31% | – |
| COc1cc(NC(=O)C(OC(=O)CNC(=O)c2ccccc2)c2ccccc2)cc(OC)c1 (stereo not given) | 1.37% | – |
| Cc1nnc(-c2cnn(C)c2N)n1CCc1cccs1 | -7.12% | – |
| N#Cc1nc(Nc2ccc(Br)cc2)nc(NC2CCCC2)n1 | 8.95% | – |
| O=C1NS(=O)(=O)c2cscc21 | 3.07% | – |
| CN(Cc1ncc[nH]1)c1ncnc2ccc(-c3ccc4c(c3)OCO4)cc12 | -7.8% | – |
| COc1ccc(C2Nc3ccccc3C(=O)N2Cc2cccc(-c3ccccc3)c2)cc1COc1ccc(NC(C)=O)cc1 (stereo not given) | 4.1% | – |
| COC(=O)c1ccc(-c2c(NC(C)=O)sc3c2CCNC3)cc1 | -0.341% | – |
| O=C1c2ccccc2C(=O)N1c1ccc(Cl)cc1 | 7.5% | – |
| O=C(NC1CCCc2c1cnn2-c1ccc(F)cc1F)c1ccccn1 (stereo not given) | – | inactive |
| Cc1ccc(NC(=O)c2cnn3c(C)cc(C)nc23)cc1 | -0.23% | – |
| Clc1cccc(-c2ccc3ncnc(NCc4cccnc4)c3c2)c1 | -1.78% | – |
| Cc1cccc(-c2nnc(C)n2CCCn2ccnc2)c1N | -0.0463% | – |
| CC(C)(C)c1ccc(-n2cnc3cc(C(=O)N4CCCCC4)ccc32)cc1 | 0.337% | – |
| Cc1ccc(S(=O)(=O)N(C)c2cccc3cccnc23)cc1 | 2.24% | – |
| Cc1cnc(-c2ccccc2C2CC2)nc1NCc1ccc(-c2cccnc2)cc1 | 1.28% | – |
| COc1ccc(C2Nc3ccccc3C(=O)N2Cc2ccccc2C(F)(F)F)cc1COc1ccc(NC(C)=O)cc1 (stereo not given) | 3.79% | – |
